gsp agonist – activates gsp, the McCune-Albright syndrome mutation; gsp mutant cells, cAMP HTRF, 30 min; Potency, µM (titrated, usually from 76.9 µM), without a hit: at the highest dose activation (cAMP increase), actives largely listed as activators; 340,000 compounds, 0.13% hits; active = well fitted activation curve with a large enough effect; inconclusive = small, poorly fitted or top-dose-only effect, or another doubt; inactive = no such curve, though single readings can be large or run the other way; cell line not stated here;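 also: phosphodiesterase inhibitor Ro 20-1724 added with compounds to block cAMP breakdown; potency is read from the fitted curve at half-maximal effect; nearly all actives have a fitted effect of over 60% in size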
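Cells stably selected in G418 were plated at 2000/well, grown 16-24 hr, then given compounds in DMSO with the PDE inhibitor […] (300 uM solution added) for 30 min at 37C; cAMP was read by HTRF.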
gsp antag – antagonists of gsp mutant (McCune-Albright syndrome); gsp-mutant cells, cAMP HTRF, 30 min; Potency, µM (titrated, usually from 76.9 µM), for the others: at the highest dose activity change, negative = inhibition, actives largely listed as inhibitors; 340,000 compounds, 0.4% hits; AID 624288; calls by dose curve; cell line not stated here;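 also: intracellular cAMP measured with PDE inhibitor Ro 20-1724 present during compound exposure; potency is read from the fitted curve at half-maximal effect; % is scaled to controls: 0 for no effect and ±100 for the full control effect; nearly all actives have a fitted effect of over 65% in size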
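HTRF cAMP read-out (cAMP-d2 plus anti-cAMP antibody-K in lysis buffer, 30 min RT). Before lysis, cells are exposed to compounds with […] for 30 min at 37C in DPBS containing Ca/Mg, BSA and Tween 20.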
RXFP1 agonist – agonists of human relaxin receptor RXFP1; Q9HBX9; Potency, µM (doses to about 57.5 µM), for inactives: top-dose activation, hits mostly activators; 370,000 compounds, 0.3% hits; HEK293T-RXFP1 cAMP TR-FRET, 30 min; response scale: percent of porcine relaxin response, buffer zero; AID 2676; active = well fitted activation curve with a large enough effect; inconclusive = small, poorly fitted or top-dose-only effect; also: potency is read from the fitted curve at half-maximal effect; % is scaled to controls: 0 for no effect and ±100 for the full control effect; nearly all actives have a fitted effect of over 60% in size
Target sequence (Q9HBX9 whole entry, looked up): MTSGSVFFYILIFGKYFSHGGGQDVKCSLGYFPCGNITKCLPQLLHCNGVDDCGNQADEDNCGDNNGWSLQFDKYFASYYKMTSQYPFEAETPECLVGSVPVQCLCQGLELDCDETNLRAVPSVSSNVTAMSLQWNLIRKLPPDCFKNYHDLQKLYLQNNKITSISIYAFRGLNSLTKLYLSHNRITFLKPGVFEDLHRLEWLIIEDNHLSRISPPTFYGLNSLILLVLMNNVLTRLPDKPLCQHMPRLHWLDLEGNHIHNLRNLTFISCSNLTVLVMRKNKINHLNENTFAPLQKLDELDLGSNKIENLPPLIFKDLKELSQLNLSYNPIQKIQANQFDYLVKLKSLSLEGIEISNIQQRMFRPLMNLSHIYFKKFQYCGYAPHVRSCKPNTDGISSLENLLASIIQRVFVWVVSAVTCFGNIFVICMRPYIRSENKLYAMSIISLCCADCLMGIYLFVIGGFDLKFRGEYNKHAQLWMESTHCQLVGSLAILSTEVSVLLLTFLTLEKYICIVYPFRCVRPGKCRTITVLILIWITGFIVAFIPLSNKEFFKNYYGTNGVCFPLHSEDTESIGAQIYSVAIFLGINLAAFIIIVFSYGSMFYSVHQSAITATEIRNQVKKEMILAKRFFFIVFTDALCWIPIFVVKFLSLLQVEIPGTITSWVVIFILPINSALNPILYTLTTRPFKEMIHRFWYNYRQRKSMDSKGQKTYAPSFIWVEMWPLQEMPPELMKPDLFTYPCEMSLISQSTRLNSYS
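HEK293T cells stably expressing RXFP1 were pretreated with the PDE4 inhibitor Ro 20174, exposed to compounds for 30 min at 37C, lysed, and cAMP was read by TR-FRET. Data normalized to buffer (basal) and 29 nM porcine relaxin (100%).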
RXFP1 antag – antagonists of human relaxin receptor RXFP1; activity change, negative = inhibition, % at 57.5 µM; HEK293-RXFP1, relaxin-stimulated cAMP HTRF, 30 min; active compounds read low; 350,000 compounds, 0.59% hits; Q9HBX9;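 active = activity change of -60% or lower, but not beyond a set lower limit; inconclusive = change between -60% and -40%, or beyond the set limit; inactive = change above -40%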; also: % is scaled to controls: 0 for no effect and ±100 for the full control effect
* hit, by the source's call; ? = inconclusive; . = no result shown; [ ] = remark or other dose. Rows were chosen to be rich in hits. Some 0.9% of all compounds tested hit in one or more screens of this group.

SMILES	gsp agonist	gsp antag	RXFP1 agonist	RXFP1 antag
Cc1nc2c(cnn2-c2ccccc2Cl)c(=O)n1-c1ccc(N2CCC(C)CC2)cc1	5.4%	35.5µM*	0.9%	0.1
CCc1nc(Nc2cccc(O)c2)c2oc3ccccc3c2n1	22.4%	-26.2%	4.5%	-76.2*
COc1ccc(S(=O)(=O)N2CCC(C(=O)Nc3ccc(Oc4ccccc4)cc3)CC2)cc1	.	.	3.7%	2.4
O=C(O)c1c(-c2ccccc2)c2oc3ccccc3c2[nH]c1=O	39.8µM*	5.2%	7.9%	-5.3
Cc1nc2c(C(=O)NCCc3ccc(Cl)cc3)cnn2c(C)c1Cc1c(F)cccc1Cl	.	.	0.8%	-21.0
COC(CNC(=O)c1cnn2c(C)c(Cc3ccccc3)c(C)nc12)OC	-8.1%[15.4 µM]	-8.8%	-0.2%	5.3
Cc1cccc(N2CCN(CCNC(=O)C3COc4ccccc4C3)CC2)c1C (stereo unspecified)	.	.	-0.7%	0.5
Nc1ccc(N=Nc2ccccc2)c(N)n1	.	4.7%	1.0%	-21.8
CCOC(=O)C1=C(CN2CCN(c3cc(C)ccc3C)CC2)NC(=O)NC1c1ccc(Cl)cc1 (stereo unspecified)	.	.	0.3%	-20.9
CCN(CC)CC(=O)OCC(=O)[C@@]1(O)CC[C@H]2[C@@H]3CCC4=CC(=O)CC[C@]4(C)[C@H]3[C@@H](O)C[C@@]21C	.	.	.	-17.6
CC(C)Cc1cc(C(=O)Nc2sc3c(c2C#N)CCC3)no1	?	-17.1%	1.7%	-66.0*
C#C[C@]1(OC(C)=O)CC[C@H]2[C@@H]3CCC4=C/C(=N/O)CC[C@@H]4[C@H]3CC[C@@]21CC	.	.	.	-32.2
Cc1ccc(-c2nc3cc(N)ccc3o2)cc1	?	4.5%	13.0%	8.2
Cc1ccc(-c2nc(C(=O)NCC3CCCO3)cc3c2[nH]c2ccccc23)cc1 (stereo unspecified)	.	?	-0.3%	.
COc1ccc(C[C@@H]2OC3(C=CC(=O)C=C3)O[C@H]2Cc2ccc(OC)cc2)cc1	-14.1%	-10.3%	.	-92.0*
Cc1ccc(C(=O)Nc2ccccc2C(=O)O)cc1S(=O)(=O)N1CCCCCC1	.	.	-0.2%	-102.4*
O=C(NCC(=O)N1CCCCC1)c1sc2ccccc2c1Cl	19.9%	5.0%	0.4%	9.0
CCCCNC(=S)NCC(c1ccccc1)c1c[nH]c2ccccc12 (stereo unspecified)	-14.9%	-28.9%	1.0%	-9.4
Cc1c(F)cc2c(=O)c(C(=O)O)cn3c2c1CCC3C (stereo unspecified)	.	.	.	-7.4
O=C1C=CC2(O[C@H](c3ccccc3)[C@@H](c3ccccc3)O2)[C@H](Sc2ccccc2O)C1	-7.5%	-12.7%	.	-98.5*
CCc1ccc(CN2CCc3nc(Nc4ccccc4)ncc3C2)cc1	.	.	1.9%	-65.2*
CC12CCC(C(=O)N(CSC(=S)N/N=C\c3ccccc3Cl)C1=O)C2(C)C (stereo unspecified)	0.1%[15.4 µM]	-13.3%	-0.1%	-64.7*
COc1ccc(OC)c(NC(=O)c2ccccc2SC)c1	-5.9%	6.4%	0.6%	4.8
Cc1cc(C)n(-c2nc(Nc3ccccc3C(F)(F)F)nc(-n3nc(C)cc3C)n2)n1	5.9%	28.2µM*	1.8%	?
N#Cc1c(NC(=O)CSc2nnc(-c3ccccc3)o2)sc2c1CCCC2	1.2%	22.4µM*	3.1%	7.2
SMILES	gsp agonist	gsp antag	RXFP1 agonist	RXFP1 antag
CC(C)c1nc(N2CCN(C(=O)c3ccco3)CC2)c(C#N)c2c1COC(C)(C)C2	-10.1%	-11.5%	2.9%	-61.1*
Cc1cc(NC(=O)COC(=O)CCNS(=O)(=O)c2c(Cl)cccc2Cl)no1	-17.3%[15.4 µM]	0.7%	-4.2%	-69.5*
O=C(COC(=O)COc1ccc(Cl)cc1Cl)NC1CCCCCC1	-29.2%	3.3%	0.6%	5.8
CCC(C(=O)OCCN1CCOC(c2ccccc2)C1C)c1ccccc1 (stereo unspecified)	.	.	.	-37.5
CCOc1ccc(Nc2nc(N)c(C(=O)c3ccccc3Cl)s2)cc1	.	.	25.1µM*	-22.4
O=C(N/N=C/c1cn(Cc2ccccc2)c2ccccc12)c1cc(O)cc(O)c1	-7.1%	18.9%	4.8%	17.3
CC(C)(C)c1ccc(C(=O)Nc2ccccc2C(=O)OCc2cc(=O)n3ccsc3n2)cc1	.	.	?	-8.2
Cc1ccc(CN(C)c2nc(-c3cccnc3)nc3ccccc23)o1	-22.5%[15.4 µM]	-5.9%	3.4%	-26.8
O=[N+]([O-])c1ccc(S(=O)Cc2ccccc2)c([N+](=O)[O-])c1 (stereo unspecified)	-0.8%	-14.6%	.	-102.8*
CSc1ccc(CCNc2ncnc3onc(-c4ccc(Cl)cc4)c23)cc1	.	.	0.8%	-19.8
